# Test results taken from publication PMC4336329 (PLoS ONE, 2015).
# The campaign covered roughly 310,000 compounds. About 14,000 (4.5%) showed an effect of 50% or more. The effect is printed as a negative number. For the sample, strong results were picked, then their nearest neighbours and some compounds at random.
# Target: human ether-à-go-go-related gene (hERG) potassium channel (human, UniProt Q12809)
# Assay: primary screen, population patch clamp on CHO cells stably expressing hERG; higher = less effect of the substance
# 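Further: peak tail current of the secondary pulse compared with the same well before compound.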
# human ether-à-go-go-related gene (hERG) potassium channel, sequence (Q12809 whole entry, looked up): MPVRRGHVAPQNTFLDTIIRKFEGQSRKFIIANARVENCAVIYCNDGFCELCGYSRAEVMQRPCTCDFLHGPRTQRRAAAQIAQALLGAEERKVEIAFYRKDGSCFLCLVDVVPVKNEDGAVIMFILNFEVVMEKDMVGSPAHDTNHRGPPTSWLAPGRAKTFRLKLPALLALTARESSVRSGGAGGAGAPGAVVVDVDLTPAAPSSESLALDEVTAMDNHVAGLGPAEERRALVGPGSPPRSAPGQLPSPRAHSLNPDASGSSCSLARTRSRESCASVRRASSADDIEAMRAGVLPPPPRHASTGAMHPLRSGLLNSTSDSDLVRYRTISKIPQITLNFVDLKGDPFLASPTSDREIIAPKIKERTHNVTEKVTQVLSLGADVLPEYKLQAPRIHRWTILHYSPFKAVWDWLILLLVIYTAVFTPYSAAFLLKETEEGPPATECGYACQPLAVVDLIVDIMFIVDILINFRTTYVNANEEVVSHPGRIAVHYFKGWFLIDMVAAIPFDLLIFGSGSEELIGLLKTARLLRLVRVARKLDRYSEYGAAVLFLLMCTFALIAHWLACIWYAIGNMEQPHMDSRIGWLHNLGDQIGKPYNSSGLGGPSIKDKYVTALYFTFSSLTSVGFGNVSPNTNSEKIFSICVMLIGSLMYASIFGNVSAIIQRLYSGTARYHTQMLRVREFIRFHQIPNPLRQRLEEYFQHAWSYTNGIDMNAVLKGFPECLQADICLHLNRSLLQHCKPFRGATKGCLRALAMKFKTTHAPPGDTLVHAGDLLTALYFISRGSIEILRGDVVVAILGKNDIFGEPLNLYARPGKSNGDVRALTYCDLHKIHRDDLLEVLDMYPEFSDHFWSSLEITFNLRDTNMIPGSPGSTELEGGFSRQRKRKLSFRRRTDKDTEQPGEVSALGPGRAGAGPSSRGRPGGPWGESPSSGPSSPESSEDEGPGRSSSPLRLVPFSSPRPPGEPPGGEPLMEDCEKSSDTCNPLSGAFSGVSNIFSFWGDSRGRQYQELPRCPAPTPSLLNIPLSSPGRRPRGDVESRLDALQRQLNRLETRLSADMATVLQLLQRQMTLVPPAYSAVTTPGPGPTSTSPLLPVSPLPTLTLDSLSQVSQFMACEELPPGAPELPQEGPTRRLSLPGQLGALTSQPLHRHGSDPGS
row,SMILES,"hERG current change (%, negative = inhibition) at 10uM [%]"
1,CCOCCc1nnc(NC(=O)C2CC(=O)N(c3ccc(OCC)cc3)C2)s1 (centres unmarked),-18.1
2,O=C(NNC(=O)c1cccs1)c1ccc(Br)o1,15.8
3,Cc1ccc(-n2cc(CN3CCC(CO)(Cc4cccc(C(F)(F)F)c4)CC3)cn2)cc1,-76
4,COc1cccc(C(=O)COC(=O)COc2c(C)cc(C)cc2C)c1,1.18
5,COc1ccc(S(=O)(=O)NCC(c2cccnc2)N2CCN(Cc3ccccc3)CC2)cc1C (centres unmarked),-79.6
6,COCCn1c(SCC(=O)Nc2ccc(C(C)=O)cc2)nc2c([nH]c3ccccc32)c1=O,1.97
7,Cc1cc(C(=O)N2CCCC(N3CCN(c4cccc(C(F)(F)F)c4)CC3)C2)n[nH]1 (centres unmarked),-53.2
8,O=C(C1CCN(Cc2nc(-c3ccc(Cl)cc3)no2)CC1)N1CCOCC1,-61.9
9,COc1ccc(CNC(=O)[C@H](C)NC(=O)C2CCN(C(=O)[C@@H](N)CCSC)CC2)cc1,5.47
10,O=C(CCCC(=O)OCC(F)(F)C(F)F)Nc1ccccc1F,14.8
11,COc1ccccc1C(=O)C1CCCN(Cc2ccc(Oc3ncccn3)cc2)C1 (centres unmarked),-40.6
12,COc1ccc(OC)c(NS(=O)(=O)c2ccc(Br)s2)c1,-12.4
13,COc1ccccc1CNC(=O)CCC(=O)n1ncc2cc(C)ccc21,0.647
14,Cc1cc(OCCN2CCCCCC2)ccc1[N+](=O)[O-].O=C(O)C(=O)O,-46.2
15,COc1ccc(C(=O)NCC(=O)N/N=C/C=C/c2ccccc2)cc1OC,-93.6
16,C=CCn1c(O)c(C(C)=NC2CCN(Cc3ccccc3)CC2)c(=O)[nH]c1=O,-55.7
17,Cc1cc(C)cc(OC(=O)CCN2C(=O)c3ccccc3C2=O)c1,-3.19
18,COc1ccc(CNc2ccc3c(c2)nc(C)n3C)cc1OC,-17.1
19,Cc1ccc(S(=O)(=O)N(Cc2ccc(Cl)cc2)c2ccccc2C(=O)O)cc1,12.3
20,COc1cccc(NC(=O)CN(C)C(=O)c2ccc3ccccc3c2)c1,1.99
21,COc1ccccc1NC(=O)c1ccc(C)c(S(=O)(=O)N2CCCCC2)c1,-8.22
22,COCCOC(=O)C1=C(C)NC2=C(C(=O)CCC2)C1c1ccc2c(c1)OCO2 (centres unmarked),-49.6
23,COc1ccc(CCNC(=S)NC(=O)c2cccc(Cl)c2)cc1OC,1.73
24,Cc1ccc(-n2c(SCC(=O)NCc3ccco3)nnc2-c2cccnc2)c(C)c1,-34.4
25,COc1ccc(C(=O)Nc2ccc(CN3CCOCC3)cc2)cc1,-1.82
26,Cc1cc(C)cc(NC(=O)CSc2nnc(-c3ccncc3)o2)c1,-22.8
27,Cc1cccc2c3c([nH]c12)CCN(C)C3,10

row,SMILES,"hERG current change (%, negative = inhibition) at 10uM [%]"
1,COc1cc(NC(=O)c2ccc(COCC(F)(F)F)cc2)cc(OC)c1OC,1.25
2,CCc1c(C#N)sc(C(N)=O)c1CC,13.3
3,O=C1N=C(N2CCN(c3ccccc3)CC2)S/C1=C/c1ccco1,-53.8
4,O=C(CNC(=O)C1COc2ccccc2O1)N/N=C\c1ccc(Br)cc1 (centres unmarked),-20.1
5,CN(CCOc1ccccc1)C(=O)c1cc(S(=O)(=O)N2CCOCC2)ccc1Cl,-48.4
6,Cc1nn(C)c(C)c1NC(=O)CSc1nnc(C)n1-c1ccccc1,-0.523
7,COc1ccc(S(=O)(=O)N2CCCC2)cc1C(=O)O,30.4
8,CCOc1ccccc1CN1CCN(Cc2nc3ccccc3s2)CC1CCO (centres unmarked),-74.8
9,O=C(CCCCCNC(=O)N1CCn2c1nc1ccccc12)NCc1ccccc1Cl,-16.6
10,COc1ccc(NS(=O)(=O)c2cccc(C(=O)NCc3ccco3)c2)cc1,-15.8
11,Cc1ccc(OCCn2c(=O)sc3ccccc32)cc1,4.98
12,Cc1ccc(N/C(N)=N/c2nc(CSc3nnc(C)s3)cc(=O)[nH]2)c(C)c1,-8.86
13,Cc1cc(C)c2[nH]c(C(=O)N3CCC(n4nccc4NC(=O)C4CC4)CC3)c(C)c2c1,-44.6
14,COc1ccc(CNC(=O)c2cc(-c3ccccc3O)n[nH]2)cc1,5.51
15,COc1ccc(N(CC(=O)N/N=C/c2cccnc2)S(=O)(=O)c2ccccc2)c(OC)c1,-40.6
16,Cc1cccc(NC(=O)NC2(C)CCS(=O)(=O)C2)c1 (centres unmarked),6.52
17,CCn1c2ccccc2c2nnc(SCCN3CCCCC3)nc21,-39.1
18,Cc1ccc(Cn2nc(C)c(NC(=O)CCCn3nc([N+](=O)[O-])c(Cl)c3C)c2C)cc1,-50.7
19,Cc1cc(C(N)=O)c2cc(Br)ccc2n1,1.34
20,O=C(Nc1ccc(Cl)cc1F)c1cc(S(=O)(=O)N2CCCCC2)ccc1F,-0.146
21,COC(=O)c1ccc(CSc2nc3c(cnn3-c3ccc(F)cc3)c(=O)[nH]2)o1,13.1
22,O=C(NCc1cccnc1)c1ccc(NC(=O)c2ccc([N+](=O)[O-])cc2)cc1,9.09
23,O=C(NC1CC1)c1cccc(Oc2ccccc2)c1,1.52
24,COCCCNC(=O)c1cc2c(=O)n3cccc(C)c3nc2s1,7.44
25,C[C@@H]1C=C(C(=O)N2CCN(Cc3ccc4c(c3)OCO4)CC2)O[C@H](OCCCCO)C1,4.01
26,CCc1noc(C)c1C(=O)N1CCN(S(=O)(=O)c2cccs2)CC1,-23.5
